This is an account of results in PubChem BioAssay (EPA / NIEHS).

Active and inactive are the calls of the source. How the source made its calls: active means hit-call score of the fitted dose curve at least 0.9, where 1 is the maximum; inactive means score below 0.9.

A short description of test [1]: APR_HepG2_NuclearSize_72hr: Apredica 72-hour HepG2 Assay for Nuclear Size (AID 2282925). Particulars: high-content imaging, actives raise or lower the signal. The essentials: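 Read-out: nuclear diameter from Hoechst 33342 images (ArrayScan, 20x, six fields/well), via cell-cycle image analysis. HepG2 were dosed 0.39–200 uM for 72 hr in 0.5% DMSO. Bidirectional fit relative to DMSO.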

A short description of test [2]: ATG_CRE_CIS: Attagene CIS-FACTORIAL HepG2 Assay for human cAMP Responsive Element (CRE) binding protein 3 (AID 2282926). Particulars: HepG2 CRE cis-reporter, Attagene multiplexed mRNA; actives raise or lower the signal. A digest of the protocol:
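Readout: fluorescently labelled reporter transcripts resolved by capillary electrophoresis after RT-PCR, taken 24 h post-dosing in transfected HepG2. Endogenous transcription factor activity drives each cis-element reporter; gain or loss of signal fitted relative to DMSO control.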

The target in test [3] is CCAAT/enhancer-binding protein beta (Homo sapiens) (UniProt P17676). The experiment in a line: ATG_C_EBP_CIS: Attagene CIS-FACTORIAL HepG2 Assay for human CCAAT/Enhancer Binding Protein (C/EBP) beta (AID 2282927). Particulars: HepG2 Attagene cis-factorial transcription factor reporter; actives raise or lower the signal. The essentials: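 HepG2, transient MRTU transfection, 24 h treatment. RT-PCR plus CE fluorescence; DMSO negative control, bidirectional fit.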
CCAAT/enhancer-binding protein beta (Homo sapiens), sequence (P17676 whole entry, looked up): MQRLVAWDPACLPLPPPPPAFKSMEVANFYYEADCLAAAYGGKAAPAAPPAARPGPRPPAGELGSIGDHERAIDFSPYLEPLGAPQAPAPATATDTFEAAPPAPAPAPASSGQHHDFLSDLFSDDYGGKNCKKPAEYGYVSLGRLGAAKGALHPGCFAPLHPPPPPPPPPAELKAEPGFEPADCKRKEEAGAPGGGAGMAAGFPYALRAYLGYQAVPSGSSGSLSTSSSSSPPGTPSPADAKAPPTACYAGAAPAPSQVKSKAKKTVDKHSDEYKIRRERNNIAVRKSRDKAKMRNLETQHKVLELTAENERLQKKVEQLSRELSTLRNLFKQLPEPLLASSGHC

A short description of test [4]: ATG_CMV_CIS: Attagene CIS-FACTORIAL HepG2 Assay for human CMV (Internal Marker) (AID 2282928).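 Further: endpoint acts as a background internal control marker rather than a target.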 Particulars: HepG2 CMV promoter reporter, transcription factor profiling; actives raise or lower the signal. The essentials:
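Readout: fluorescent reporter cDNA fragments separated by capillary electrophoresis after RT-PCR and HpaI cut. Cells: HepG2 carrying transfected cis-promoter reporter constructs, dosed 24 h. Endpoint serves as background internal-marker control, fit bidirectionally versus DMSO.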

The nature of test [5]: ATG_DR4_LXR_CIS: Attagene CIS-FACTORIAL HepG2 Assay for human Liver X Receptor (LXR), DR4 submotif (AID 2282929). Particulars: HepG2 Attagene DR4 cis-reporter, mRNA transcription; actives raise or lower the signal. A digest of the protocol:
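HepG2 cells transiently transfected with cis-promoter-driven multiplexed reporter units (DR4 element) were dosed for 24 h. Reporter mRNA was quantified by RT-PCR, fluorescent primer extension, HpaI digestion and capillary electrophoresis; bidirectional fitting versus DMSO baseline.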

In test [6] the target is Aryl hydrocarbon receptor (Homo sapiens) (UniProt P35869). The experiment in a line: ATG_Ahr_CIS: Attagene CIS-FACTORIAL HepG2 Assay for human Aryl Hydrocarbon Receptor (Ahr) (AID 2282930). Particulars: HepG2 AhR cis-factorial reporter transcription; actives raise or lower the signal. The essentials: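 Endogenous factor activity is tracked through cis-promoter reporter units transfected into HepG2 cells. Transcript levels at 24 h are read by fluorescent RT-PCR and capillary electrophoresis, with activity in either direction scored relative to DMSO.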
Aryl hydrocarbon receptor (Homo sapiens), sequence (P35869 whole entry, looked up): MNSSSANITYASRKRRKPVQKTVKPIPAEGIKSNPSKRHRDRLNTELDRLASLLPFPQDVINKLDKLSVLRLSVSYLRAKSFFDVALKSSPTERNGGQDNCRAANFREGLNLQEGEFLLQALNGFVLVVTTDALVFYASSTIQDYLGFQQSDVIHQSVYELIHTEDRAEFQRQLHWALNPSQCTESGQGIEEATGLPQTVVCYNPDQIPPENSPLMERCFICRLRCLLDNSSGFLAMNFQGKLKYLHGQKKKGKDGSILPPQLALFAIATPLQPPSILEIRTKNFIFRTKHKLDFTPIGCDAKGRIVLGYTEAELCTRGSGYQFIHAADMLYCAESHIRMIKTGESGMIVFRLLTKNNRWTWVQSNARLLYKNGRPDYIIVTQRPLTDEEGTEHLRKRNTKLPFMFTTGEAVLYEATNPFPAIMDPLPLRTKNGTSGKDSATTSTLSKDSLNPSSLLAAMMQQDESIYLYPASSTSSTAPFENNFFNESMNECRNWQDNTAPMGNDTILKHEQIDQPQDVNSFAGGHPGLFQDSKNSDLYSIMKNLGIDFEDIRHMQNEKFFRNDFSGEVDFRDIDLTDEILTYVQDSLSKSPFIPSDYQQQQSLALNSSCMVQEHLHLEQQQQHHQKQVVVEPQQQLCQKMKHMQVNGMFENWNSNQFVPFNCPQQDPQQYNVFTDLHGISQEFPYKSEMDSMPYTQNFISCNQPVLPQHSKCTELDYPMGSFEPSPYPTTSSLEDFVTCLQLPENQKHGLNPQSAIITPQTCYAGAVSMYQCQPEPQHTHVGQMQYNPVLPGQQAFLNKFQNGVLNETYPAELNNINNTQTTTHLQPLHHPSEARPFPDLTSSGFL

Test [7] is described as follows: ATG_AP_1_CIS: Attagene CIS-FACTORIAL HepG2 Assay for human Activator Protein 1 (AP-1) (AID 2282931). Particulars: HepG2 Attagene cis-factorial AP-1 reporter mRNA; actives raise or lower the signal. The essentials:
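HepG2 cells transiently transfected with cis-element-driven multiplex reporter units; 24 h compound exposure. Reporter mRNA quantified by RT-PCR, FAM-labelled fragments resolved by capillary electrophoresis; bidirectional fit versus DMSO baseline.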

Test [8] in a line: ATG_AP_2_CIS: Attagene CIS-FACTORIAL HepG2 Assay for human Activator Protein 2 (AP-2) (AID 2282932). Particulars: HepG2 AP-2 cis-reporter, Attagene transcription factor profiling; actives raise or lower the signal. The essentials: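 Liver-derived HepG2 line, cis-reporter system measuring endogenous factors; 24 h dosing; reporter mRNA detected by fluorescent RT-PCR and capillary electrophoresis.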

The nature of test [9]: ATG_BRE_CIS: Attagene CIS-FACTORIAL HepG2 Assay for human Bone Morphogenetic Protein (BMP) Response Element (BRE) (AID 2282933). Particulars: HepG2 BMP response element reporter, Attagene transcription factor profiling; actives raise or lower the signal. The essentials: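 Transient MRTU transfection of human HepG2 liver cells; 24 h compound treatment; total RNA isolated, reverse-transcribed, PCR-amplified, 6-FAM labelled, HpaI-cut, capillary electrophoresis. DMSO = negative control/baseline, bidirectional fit.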

In the case of `O=C(N[C@@H](Cc1ccccc1)[C@@H](O)C(=O)N1C[C@@H](O)[C@@H](O)C1)c1cc2cc(Cl)ccc2[nH]1`, the call in [1], in test [2], in test [3], in test [4] and in test [6] was inactive. The AC50 in test [5] was 60.5 µM (active); in [7], 159 µM (active); in test [8] it was 155 µM (active).
Turning to `Cc1ccc(Cl)cc1`, the result in [1], in test [2], in test [3], in [4], in test [5] and in test [6] was inactive. Moreover, the call in test [7], in test [8] and in test [9] was inactive.
For the compound `C1CCC(SSC2CCCCC2)CC1`, the call in test [1], in test [2], in test [3], in test [5] and in test [8] was inactive. Moreover, the AC50 in test [4] was 65.6 µM (active); in [6], 66.3 µM (active); in test [7], 125 µM (active).
As for `Cc1cccc(C)c1O`, the call in test [1], in [2], in test [3], in [4], in test [5] and in [6] was inactive. Besides, the result in test [7], in [8] and in test [9] was inactive.
Consider `Cc1cc(=O)[nH]c(=S)[nH]1`, for which the result in test [1], in test [2], in [3], in test [4], in test [5] and in [6] was inactive. Besides, the compound was called inactive in [7], in test [8] and in [9].
Take `CCCCCCCCCCCC(=O)OC`: the outcome in test [1], in test [2], in [3], in test [4], in test [5] and in [6] was inactive. In addition, the compound was called inactive in test [7] and in test [8].
Turning to `CCCCCCCCCCCCCO`, the call in test [1], in [3], in test [5], in test [6] and in test [8] was inactive. In addition, the AC50 in [2] is 10.3 µM (active); in test [4], 59.4 µM (active); in test [7], 34.3 µM (active); in test [9], 34.3 µM (active).
Take `C[C@]12C=CC(=O)C=C1CC[C@@H]1[C@@H]2C(=O)C[C@@]2(C)[C@H]1CC[C@]2(O)C(=O)CO`: the outcome in test [1], in test [2], in [3], in test [4], in test [5] and in [6] was inactive. Also, the compound was classed as inactive in [7], in [8] and in test [9].
Regarding `Cc1ccccc1Cl`, the call in test [1], in test [2], in test [3], in test [4], in test [5] and in test [6] was inactive. For the same compound, the call in [7], in test [8] and in [9] was inactive.
With `CC(C)c1ccc(C(=O)N=C(N)N)cc1S(C)(=O)=O`, the compound was called inactive in test [1], in [2], in [3], in test [4], in test [5] and in [6]. The call in test [7] and in test [8] was inactive.
As for `Cc1nc(-c2ccc3c(c2)CCN(CCC2CCC(NC(=O)/C=C/c4ccc(F)cc4)CC2)CC3)no1` (stereo not drawn), the result in test [1], in test [2], in [3], in test [4], in test [5] and in test [6] was inactive. In addition, the compound was called inactive in test [7], in test [8] and in [9].
Take `Cc1ccc2ncccc2c1`: the compound was classed as inactive in test [1], in test [2], in test [3], in test [4], in [5] and in [6]. Also, the call in [7] and in test [8] was inactive.
As for `O=c1[nH]cc(F)c(=O)[nH]1`, the call in [1], in test [2], in [3], in test [5], in test [6] and in test [8] was inactive. Further, the half-maximal activity concentration (AC50) in [4] is 8.27 µM (active); in test [7] it was 12.9 µM (active).
On to `COc1ccc(C)cc1N`, for which the compound was called inactive in [1], in [2], in test [3], in test [4], in [5] and in test [7]. Moreover, in test [8], the outcome was inactive. In addition, the AC50 in test [6] was 100 µM (active).
With `Cc1nc(C)nc(N2C[C@@H](C)N(c3ccnc([C@@H](C)O)n3)[C@@H](C)C2)n1`, the compound was called inactive in test [1], in [2], in [3], in test [4], in [5] and in test [6]. Moreover, the call in test [8] was inactive. In [7], the AC50 is 23.1 µM (active).
Regarding `CC=Cc1ccc(O)c(OC)c1`, the compound was called inactive in test [1], in [2], in test [3], in [4], in test [5] and in test [7]. Further, the compound was called inactive in test [8] and in test [9]. The half-maximal activity concentration (AC50) in test [6] was 73.5 µM (active).
Regarding `CC1(C)NC(=O)NC1=O`, the compound was classed as inactive in test [1], in test [2], in [3], in test [4], in test [5] and in test [6]. For the same compound, the compound was classed as inactive in [7], in test [8] and in [9].
Regarding `COCCOC[C@H](CC1(C(=O)NC2CCC(C(=O)O)CC2)CCCC1)C(=O)Oc1ccc2c(c1)CCC2` (stereo partly drawn), the outcome in test [1], in test [2], in test [3], in [4], in test [5] and in [6] was inactive. Moreover, the outcome in test [7], in [8] and in [9] was inactive.
Take `C=CCc1ccc(O)c(OC)c1`: the compound was classed as inactive in test [1], in test [2], in test [3], in test [5], in test [6] and in [7]. Besides, the compound was called inactive in test [8]. In test [4], the AC50 was 80.2 µM (active).
In the case of `CC(=O)OCCOCCOCCOC(C)=O`, the call in test [1], in [2], in test [3], in test [4], in test [5] and in test [6] was inactive. Further, the result in test [7] and in test [8] was inactive.
Regarding `Cc1ccc(C)c(O)c1C`, the result in test [1], in test [2], in test [3], in [4], in test [5] and in test [6] was inactive. Further, the result in test [7], in test [8] and in test [9] was inactive.
With `CCOC(=O)CCC(=O)OCC`, the compound was called inactive in [1], in test [2], in test [3], in test [4], in test [5] and in test [7]. In addition, the compound was classed as inactive in [8] and in test [9]. Moreover, the AC50 in [6] was 75.7 µM (active).

A word on the AC50: it is the concentration at which the activity in the assay is half-maximal.
